# KB-3-1 tox – KB-3-1 parental cell cytotoxicity; Potency, µM (series often up to 46.1 µM), usual class: cytotoxic; KB-3-1 viability, CellTiter-Glo ATP luminescence, 72 h; 400,000 tested, 1.4% active; further: potency means the concentration at half of the fitted maximal effect; on the % scale 0 is the no-effect control and ±100 the full control effect; nearly all actives have a fitted effect of over 60% in size
#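 Luminescent ATP read-out (CellTiter-Glo) measures survival of drug-naive KB-3-1 cells after 72 h compound exposure at 37 °C. Titration series was screened from lowest to highest concentration, with DMSO vehicle plates as background controls.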
# S-ASM inh – human S-ASM enzyme inhibition. P17405. AID 504937. Potency, µM (series often up to 57.5 µM), without a hit: top-dose activity change, negative = inhibition, actives largely listed as inhibitors. 340,000 tested, 0.006% active. placental ASM, HMU-PC fluorogenic substrate, 60 min; further: potency means the concentration at half of the fitted maximal effect
# Target sequence (P17405 47-631 limits assumed): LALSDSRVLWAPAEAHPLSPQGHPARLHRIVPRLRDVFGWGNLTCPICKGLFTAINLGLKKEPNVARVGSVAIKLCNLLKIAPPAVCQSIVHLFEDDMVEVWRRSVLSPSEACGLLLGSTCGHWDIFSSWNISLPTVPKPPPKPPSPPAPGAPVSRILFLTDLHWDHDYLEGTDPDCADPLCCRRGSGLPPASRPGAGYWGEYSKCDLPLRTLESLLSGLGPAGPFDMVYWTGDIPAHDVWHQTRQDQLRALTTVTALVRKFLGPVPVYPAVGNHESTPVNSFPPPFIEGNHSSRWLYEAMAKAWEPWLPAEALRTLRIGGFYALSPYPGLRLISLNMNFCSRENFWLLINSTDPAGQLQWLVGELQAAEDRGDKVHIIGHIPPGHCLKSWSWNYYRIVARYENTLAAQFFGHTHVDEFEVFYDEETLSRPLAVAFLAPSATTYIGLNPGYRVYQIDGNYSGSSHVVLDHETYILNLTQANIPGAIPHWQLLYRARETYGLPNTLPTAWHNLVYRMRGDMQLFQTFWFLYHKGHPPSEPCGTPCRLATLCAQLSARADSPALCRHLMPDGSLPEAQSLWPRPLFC
#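 HMU-PC0 cleavage (9 uM final) by human placental ASM, 60 min at 37 °C following 10 min compound exposure at RT; stopped at pH 10, fluorescence Ex 386/Em 447 nm.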
# KB-V1 cytotox – kills drug-selected multidrug resistant KB-V1 cells; 400,000 tested, 3.4% active; Potency, µM (doses to about 46.1 µM), usual class: cytotoxic; KB-V1 MDR cells viability, CellTiter-Glo, 72 h; AID 1347076; further: potency means the concentration at half of the fitted maximal effect; on the % scale 0 is the no-effect control and ±100 the full control effect; nearly all actives have a fitted effect of over 60% in size
#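 Drug-selected KB-V1 cells, grown in DMEM lacking phenol red with 10% FBS, receive compound titrations; after three days at 37 degrees C, surviving cell ATP is quantified by CellTiter-Glo luminescence and responses normalized and curve-fitted.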
# SW480 rereplic – inducers of DNA re-replication in SW480 colon cancer cells; SW480 DNA re-replication, Hoechst DNA content imaging, 48 h; Potency, µM (titrated, usually from 46.1 µM), for the others: at the highest dose re-replication activation, actives largely listed as activators; 340,000 tested, 1.8% active; AID 624297; further: potency means the concentration at half of the fitted maximal effect; % of control where 0% means no effect; nearly all actives have a fitted effect of over 55% in size
#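 Quantitative HTS format with DMSO vehicle controls; 48 hr drug incubation at 37 C, then 40 min Hoechst staining and scanning imager measurement at 405 nm excitation.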
# Giardia kill – kills Giardia lamblia | Giardia lamblia trophozoite viability | 340,000 tested, 0.15% active | activity change, % at 7.66 µM, hits read low; in the data active means activity change below about -80%; inconclusive means between about -30% and that limit;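 further: parasites exposed to compound for two days anaerobically before the ATP read; on the % scale 0 is the no-effect control and ±100 the full control effect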
#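 Anaerobic 48 hrs incubation at 37 deg C of 100 trophozoites/well with test compounds; ATPLite 1-Step luminescence, 15-30 min RT, reports cellular ATP as viability.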
# MCF10A rerep – induces DNA re-replication in MCF 10a normal breast cells; Potency, µM (doses to about 46.1 µM), inactives show top-dose activity, positive = re-replication, usual class: activators; 350,000 tested, 2.9% active; AID 624296; MCF 10A DNA re-replication, Hoechst nuclear intensity, 48 h; further: potency means the concentration at half of the fitted maximal effect; % of control where 0% means no effect; nearly all actives have a fitted effect of over 50% in size
# An asterisk follows results filed as active; i = inactive; ? = inconclusive; · = no result shown; [ ] = another dose, or the depositor's remark. Only some compounds are listed: those with a hit (about 6.9% of all), similar ones and a draw of the others. Unless noted, the call rests on the fitted dose curve; in most records, active means well fitted curve in the direction sought with a large enough effect; inconclusive means small, poorly fitted or top-dose-only effect, or another doubt; inactive means no such curve, though single readings can be large; an effect the other way counts as inactive or inconclusive.
SMILES,KB-3-1 tox,S-ASM inh,KB-V1 cytotox,SW480 rereplic,Giardia kill,MCF10A rerep
CCc1cccc(CC)c1NC(=O)CCS(=O)(=O)c1ccc2c(c1)CCN2C(C)=O,i,·,i,·,·,·
Cc1ccc(C(=O)CN2/C(=C(\O)c3ccccc3)C(=O)c3ccccc3S2(=O)=O)c(C)c1,?,-0.9%,2.31µM*,?,-25.3,?
Cc1ccc2[nH]c(=O)c(CN(CC3CCCO3)S(=O)(=O)c3c(C)ccc4nsnc34)cc2c1 (configuration not stated),?,-5.3%,6.51µM*,-1.5%,5.7,-2.0%
CCOc1cc(S(=O)(=O)Nc2ccc(CC)cc2)ccc1Cl,?,-20.2%,14.6µM*,2.4%,-7.2,?
CCN1CCN(C(c2cccc(F)c2)c2c(O)cc(C)n(Cc3ccco3)c2=O)CC1 (configuration not stated),i,·,i,·,·,·
Cc1cc(C(=O)CSc2nc3ccccc3[nH]2)c(C)n1Cc1ccco1,?,-5.2%,2.06µM*,1.1%,3.7,27.6%
CN1CCN(Cc2cc(Cl)c3cccnc3c2OC(=O)c2cccs2)CC1,?,0.6%,5.8µM*,?,0.9,?
COc1ccc(N2C(=O)CCC(C(=O)NCCCN3CCC(C)CC3)C2c2ccc(OC)c(OC)c2)cc1 (configuration not stated),i,3.2%,?,7.6%[1.84 µM],18.3,-27.3%
Cc1cc(=S)c2ccccc2[nH]1,?,0.1%,i,-3.8%,21.6,?
Cc1ccccc1NS(=O)(=O)c1ccc(C(=O)N2CCCC2)cc1,i,5.2%,20.6µM*,-5.4%,-5.8,2.8%
COCCNC(=O)c1c(N)n(/N=C/c2ccc(F)cc2)c2nc3ccccc3nc12,i,i,i,5.8µM*,-6.8,2.59µM*
COc1ccc(-c2nc(C#N)c(N3CCc4ccccc4C3)o2)cc1OC,i,-3.1%,2.06µM*,7.5%,14.3,?
O=C(CSc1n[nH]c(=O)n1C1CC1)Nc1cc(Cl)ccc1Oc1ccccc1,i,-1.5%,16.4µM*,-8.3%,2.8,?
CC(=O)c1c(C)oc2ccc(N(C(C)=O)S(=O)(=O)c3ccc(Cl)c([N+](=O)[O-])c3)cc12,?,-0.3%,?,?,-26.6,1.84µM*
COc1cccc(-c2cc(C(F)(F)F)nc(NCCc3ccccc3)n2)c1,i,·,i,·,·,·
O=C(Cc1ccc(Cl)cc1Cl)Nc1cccc(S(=O)(=O)Nc2ccccc2F)c1,?,-9.4%,20.6µM*,-2.5%,23.2,?
COc1cccc(-c2cc3nc(-c4ccccc4)cc(=O)n3[nH]2)c1,5.8µM*,58.4%,4.61µM*,21.7%,-4.4,?
CCN(c1ccccc1)S(=O)(=O)c1ccc(C(=O)Nc2nnc(COC)o2)cc1,?,0.0%,?,?,3.0,?
CCOC(=O)C1CCN(CC(=O)N2CCCc3c2c(=O)oc2ccc(OCc4ccccc4)cc32)CC1,i,·,i,·,·,·
CN(C)CCOC(=O)[C@@H](c1ccccc1)C1(O)CCCC1,·,·,·,-1.6%,·,2.8%
COc1cc(C(=O)Nc2ccc3c(c2)ncn3C)cc(OC)c1OC,?,1.5%,?,?,-17.6,3.66µM*
CC(=O)c1cnc2n(c1=O)CCS2,i,3.3%,i,13µM*,0.4,-16.8%
COc1ccc(CN2C(=O)[C@H]3Cc4c([nH]c5ccccc45)C(C)(C)N3C2=O)cc1,?,-13.4%,?,-3.6%,14.6,9.2µM*
Cc1cccc(NC(=O)Cn2c(=O)n(CCc3ccccc3)c(=O)c3ccccc32)c1,i,·,i,·,·,·
CC(O)CNCCCOc1ccccc1OCc1ccccc1 (configuration not stated),i,-0.9%,?,-7.8%,-9.3,-0.8%
SMILES,KB-3-1 tox,S-ASM inh,KB-V1 cytotox,SW480 rereplic,Giardia kill,MCF10A rerep
COc1cc(CN(C(=O)c2ccco2)c2ccc(C)cc2)ccc1O,i,2.6%,13µM*,-1.2%,-1.6,-4.9%
Cn1cc(Br)c(C(=O)Nc2sc3c(c2C#N)CCC3)n1,i,-0.6%,i,0.9%,-16.4,7.3%
Cc1cc(=O)oc2cc(O)cc(OCc3ccccc3)c12,?,i,14.6µM*,?,-11.0,20.6µM*
COc1ccc(Nc2oc(-c3ccc(OC)cc3)nc2C#N)cc1,i,1.4%,i,-31.0%,1.3,0.1%
COc1ccc(-n2c(=O)c3c4c(sc3n(CC(=O)NCc3ccco3)c2=O)CCC4)c(OC)c1,i,-3.2%,16.4µM*,-0.5%,-13.7,11.0%
CSc1nc(N2CCOCC2)nc2ccc(C)cc12,i,i,i,?,5.9,20.6µM*
CN(Cc1ccccc1)C(=O)c1cc(-c2ccc(Br)cc2)on1,?,-4.7%,14.6µM*,2.5%,-19.0,-2.8%
CCCCNC(=O)[C@@H]1CC=C[C@@H]2CCN(C3CCCCC3)C(=O)[C@@H]21,i,·,?,·,·,·
C=CCn1c(COc2ccccc2F)nnc1SCC(=O)Nc1cc2oc3ccccc3c2cc1OC,?,-12.1%,?,4.4%,-2.1,11.7%
COc1cc2c(cc1NC(=O)CN(C)Cc1ccc(OC)c(OC)c1)oc1ccccc12,?,-14.1%,?,18.4µM*,25.4,9.2µM*
O=C(C[n+]1ccc2ccccc2c1)c1ccc(O)c(O)c1,i,·,i,·,·,·
C=CCn1c(SCC(=O)Nc2ccc(F)cc2F)nnc1-c1cnccn1,i,1.4%,i,-3.9%,9.0,?
O=C(NCCc1ccccc1Cl)c1ccc2c(=O)n(-c3ccccc3)c(=O)[nH]c2c1,i,·,i,·,·,·
CCCCN(CCCC)S(=O)(=O)c1ccc(C(=O)Nc2nnc(CSC)o2)cc1,?,-0.5%,?,?,2.9,10.3µM*
COc1ccccc1Nc1nc(N)nc(CN2CCN(Cc3ccccc3)CC2)n1,i,-0.2%,?,-4.3%,-8.2,7.7%
CCN1C[C@@H]2[C@@H]3C(=O)N(C)C(=O)[C@@H]3[C@](CC)(C1=O)N2C(=O)c1ccccc1,i,-1.2%,i,-5.6%,-8.8,?
CCc1cc2c(=O)n(CC(C)C)cnc2s1,i,5.8%,?,234.2%,-17.7,-8.6%
Cc1cc(C(=O)CCl)c(C)n1CCc1ccccc1,?,-2.7%,?,?,1.9,-8.1%

# From PubChem BioAssay
